Sampled rows, rich in hits. Any-hit rate of the full collection: about 5%.
USP8 inh: human USP8 deubiquitinase inhibition; inhibition, % at 20 µM; hit rate 4.2% among 47,000; P40818; purified USP8, Ub-rhodamine cleavage fluorescence, 30 min
UCHL1 inh: blocks human UCHL1 ubiquitin-rhodamine cleavage | P09936 | purified UCHL1, Ub-rhodamine cleavage fluorescence | inhibition, % at 20 µM | hit rate 0.2% among 47,000
OTUD3 block: blocks human OTUD3 ubiquitin-rhodamine cleavage; Q5T2D3; purified OTUD3, Ub-rhodamine fluorescence, 2 h; inhibition, % at 25 µM; hit rate 0.7% among 47,000; AID 1645858
USP10 inh: blocks human USP10 ubiquitin-rhodamine cleavage; Q14694; hit rate 1.1% among 47,000; inhibition, % at 20 µM; purified USP10, Ub-rhodamine fluorescence, 60 min
USP7 inh: inhibitors of human USP7 deubiquitinase. Q93009. purified USP7, Ub-rhodamine cleavage fluorescence. inhibition, % at 20 µM. hit rate 0.3% among 47,000. AID 1645854
Target sequence (Q93009 whole entry, looked up): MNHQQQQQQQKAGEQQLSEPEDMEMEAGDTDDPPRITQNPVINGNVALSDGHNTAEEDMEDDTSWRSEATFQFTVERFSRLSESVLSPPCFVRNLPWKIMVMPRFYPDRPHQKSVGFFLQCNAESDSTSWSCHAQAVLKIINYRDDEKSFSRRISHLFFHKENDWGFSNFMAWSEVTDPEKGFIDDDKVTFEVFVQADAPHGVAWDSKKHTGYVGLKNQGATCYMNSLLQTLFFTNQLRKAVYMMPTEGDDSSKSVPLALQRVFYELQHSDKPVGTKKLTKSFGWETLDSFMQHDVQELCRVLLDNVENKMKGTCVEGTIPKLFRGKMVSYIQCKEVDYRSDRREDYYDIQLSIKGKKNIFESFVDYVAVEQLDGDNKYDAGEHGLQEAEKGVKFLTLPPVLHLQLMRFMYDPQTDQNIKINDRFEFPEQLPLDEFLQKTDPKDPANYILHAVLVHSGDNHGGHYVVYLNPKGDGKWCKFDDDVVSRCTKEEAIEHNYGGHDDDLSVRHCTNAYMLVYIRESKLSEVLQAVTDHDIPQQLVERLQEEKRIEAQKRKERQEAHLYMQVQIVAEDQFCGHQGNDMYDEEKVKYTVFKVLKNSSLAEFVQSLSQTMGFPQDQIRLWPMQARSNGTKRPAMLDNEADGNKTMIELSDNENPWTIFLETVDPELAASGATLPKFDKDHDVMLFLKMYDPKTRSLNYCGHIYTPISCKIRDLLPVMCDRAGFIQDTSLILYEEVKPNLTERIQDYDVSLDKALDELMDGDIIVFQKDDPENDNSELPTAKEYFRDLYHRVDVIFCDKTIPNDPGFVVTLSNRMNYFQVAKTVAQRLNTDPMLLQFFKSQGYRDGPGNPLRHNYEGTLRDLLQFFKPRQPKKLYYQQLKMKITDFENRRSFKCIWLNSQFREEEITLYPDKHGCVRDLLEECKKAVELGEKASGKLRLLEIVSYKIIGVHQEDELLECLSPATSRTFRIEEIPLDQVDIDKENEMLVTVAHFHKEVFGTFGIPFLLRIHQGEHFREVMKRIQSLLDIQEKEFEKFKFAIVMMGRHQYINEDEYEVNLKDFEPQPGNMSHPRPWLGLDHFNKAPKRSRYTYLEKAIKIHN
Each line names hits and unclear results; the compound was inactive in the other large screens. No stated cut-off is given here; in the data, active means inhibition above about 30%; inactive means the rest.

CC(=O)c1ccc(OCC(O)CN2CCCN(C(=O)c3cccs3)CC2)cc1 (stereo not drawn)	none
Cc1ccccc1NC(=O)Cc1nnc2c(-c3nc(C4CC4)no3)cccn12	none
Cc1ccccc1NC(=O)CSC1=NC2(CCCCC2)Nc2ccccc21	USP8 inh 37
Cc1ccc(NC(=O)CSC2=NC3(CCCCC3)Nc3ccccc32)cc1	USP8 inh 38
Cc1cccc(Cl)c1NC(=O)Nc1ccc(NC(=O)c2ccccc2O)cc1	USP8 inh 42, USP10 inh 39
Cc1cccc(C)c1NC(=O)CCc1ccc(-c2ccccc2)o1	none
CCc1cccc(C)c1NC(=O)Nc1ccc(N2CCCCC2)cc1	none
CNc1ccc(Oc2nc(F)c(Cl)c3c2N(CC2CCCO2)CCS3(=O)=O)cc1 (stereo not drawn)	none
O=C(CSc1ccccc1)Nc1cccc2nsnc12	USP8 inh 53
COC(=O)c1cccc2nc3c(C(C)O)cccc3nc12 (stereo not drawn)	none
O=C(Nc1ccccc1)c1ccnc(Nc2ccc(F)cc2)c1	USP8 inh 40
COc1ccc(C)cc1NC(=O)C1CC(=O)Nc2nc(SCc3ccccc3)nn21 (stereo not drawn)	USP10 inh 34
COc1ccc(Cl)cc1NC(=O)C1C2C(=O)N(c3ccc4c(c3)OCO4)C(=O)C2C2c3ccccc3C=CN12 (stereo not drawn)	none
N#Cc1c(-c2ccc(Cl)cc2)cc(-c2cccc(Br)c2)[nH]c1=O	USP8 inh 52
O=C1c2ccccc2C2(CCCC2)C(=O)N1Cc1ccccc1	USP8 inh 49
Cc1ccc(Cn2nnc3c(=O)[nH]c(C4CCN(S(=O)(=O)c5ccc(S(=O)(=O)NC6CCCC6)cc5)CC4)nc32)cc1	USP10 inh 34
Nc1nnc(-c2cc(-c3ccc4c(c3)OCO4)on2)o1	USP8 inh 54
CN1c2ccc(Cl)cc2-c2nc(SCC(=O)Nc3ccc(F)cc3)ncc2S1(=O)=O	USP8 inh 50
CCN1CCc2nc(NC(=O)COc3c(Cl)cccc3Cl)sc2C1	none
O=C(CCC1CCCC1)N1CCN(C(=O)c2cc(-c3ccccn3)n[nH]2)CC1	none
O=C(c1ccccc1)N1CCN(C(=O)c2cc(-c3cccnc3)n[nH]2)CC1	none
O=C(NCc1cccnc1)C1CCN(C(=O)C(c2ccccc2)c2ccccc2)CC1	none
CCc1ccccc1NC(=O)CCC(=O)N1CCOc2ccc(C)cc21	none
COCCn1c(=O)[nH]c(=O)c2c3c(cnc21)C(=O)CC(c1ccc(F)cc1)C3 (stereo not drawn)	USP8 inh 68
O=C(Nc1ccc(NC(=O)c2ccccc2O)cc1)Nc1ccc(OCc2ccccc2)cc1	USP8 inh 91, USP10 inh 61
COc1ccc(C(=O)N2CCC(Nc3cccnc3)C2)c(OC)n1 (stereo not drawn)	USP8 inh 62.4
CCCCN1CC(C(=O)Nc2nnc(C(C)(C)CC)s2)CC1=O (stereo not drawn)	none
Cc1sc2nc(C3CC3)n(C3CCN(C(=O)C4CCC4)CC3)c(=O)c2c1C	none
COc1ccc(S(=O)(=O)c2c[nH]c3ccc(C)cc3c2=O)cc1Cl	none
O=C(Nc1ccc(F)cc1)Nc1ccc2ccccc2n1	USP8 inh 51
COc1ccc(C(=O)Nc2ccc(-c3nc4ccccc4[nH]3)cc2)cc1S(=O)(=O)N1CCOCC1	none
CN1[C@@H](CCC(=O)N2CCN(c3ccccn3)CC2)CNC(=O)[C@H]2NCC[C@H]21	none
O=C(COc1ccccc1-c1nnc(-c2ccccc2)o1)NCc1ccco1	USP8 inh 84
Cc1nc(-c2cccc(NC(=O)C3CC(=O)N(c4ccc(C)c(C)c4)C3)c2)no1 (stereo not drawn)	none
Cc1ccc(S(=O)(=O)Nc2cccc(-c3nc4cccnc4s3)c2)cc1C	none
O=C(O)c1ccccc1C(=O)Nc1ccc(SC(C(=O)Nc2cccc(Cl)c2)c2ccccc2)cc1 (stereo not drawn)	USP10 inh 51.9
O=C(CSc1ccc2nnc(CCNS(=O)(=O)c3ccccc3)n2n1)N1CCCc2ccccc21	none
Cn1c(=O)c(C(=O)Nc2ccc(Br)cc2)nc2ccccc21	USP8 inh 77
O=C(CCc1nnc2ccc(N3CCCC3)nn12)N1CCN(c2ccccc2F)CC1	none
O=C(Nc1ccc2c(c1)OCO2)c1ccccc1-n1cnnn1	none
